Inconclusive results are not listed. Active and inactive are the calls of the source. Calls follow the shape of the dose curve; as a rule, active = well fitted curve in either direction with a large enough effect (not every such curve was filed as active); inconclusive = small, poorly fitted or top-dose-only effect, or another doubt; inactive = flat fitted curve, though single readings scatter.
Experiment: Stat Signaling Pathway (AID 446);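 also: ME-180 cervical cancer cells given 40 pM IL-6 alongside compound; SIE-controlled beta-lactamase reporter measured as 460/530 nm FRET emission ratio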
Conditions: ME-180 SIE beta-lactamase reporter, IL-6 stimulated, 5 h; at 7.69 µM (top of the series) unless noted
Procedure, shortened: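 ME-180 SIE-bla cells; overnight plating; cpd + IL-6 40 pM, 5 h, 37 C; LiveBLAzer 2.5 h RT; 460/530 nm emission ratio. Normalized to 300 pM IL-6 and 125 nM JAK inhibitor controls.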
% is scaled to controls: 0 for no effect and ±100 for the full control effect.

SMILES	activity, negative = inhibition
O=C(O)C[C@H](Cc1ccccc1Cl)C(=O)O	13.9% (inactive)
Cc1cc(Cl)nc(NC(=O)CSc2ccc(Cl)cc2)n1	11% (inactive)
COc1ccc2c(=O)cc(-c3ccncc3)oc2c1OC	-17.8% (inactive)
c1ccc2c(CC3NCCN3)cccc2c1	1.71% (inactive)
NC([N-]/N=C/c1ccccn1)=[S]=[Fe].O=S(=O)(O)O	-13.8% (inactive)
OCCCN=C1CCCCC1	-19.6% (inactive)
CC(CC(=O)O)(CC(=O)O)c1ccccc1	7.69% (inactive)
CC(=O)O[C@H]1CC[C@@]2(C)C(=CC[C@@H]3[C@@H]4CC[C@H](c5cc(C(F)(F)F)n(C(C)=O)n5)[C@]4(C)CC[C@@H]32)C1	16.4% (inactive)
CN(C)Cc1cc(O)c(O)c(CN(C)C)c1	2.92% (inactive)
Cn1c(=S)c2[nH]c(SCCCc3ccccc3)nc2n(C)c1=O	-23.2% (inactive)
Cc1noc(NC(=O)Nc2ccccc2F)c1C#N	-14.1% (inactive)
COc1cccc(Nc2ncc3ncc(=O)n(C4CC4)c3n2)c1	-24.1% (inactive)
Cc1nnc(S(=O)(=O)c2ccc(N=Nc3c(N)nc(N)nc3N)cc2)s1	-3.59% (inactive)
Cc1cc(SCC(=O)c2ccccc2)nc2ccccc12	9.67% (inactive)
CC(CCC(=O)O)(c1ccc(O)cc1)c1ccc(O)cc1	-4.62% (inactive)
C[C@]12CC[C@H]3c4ccc(O)cc4CC[C@@H]3[C@H]1CC[C@@H]2OC(=O)CCc1ccccc1	-1.42% (inactive)

SMILES	activity, negative = inhibition
C/C(=N/O)[C@@H]1C[C@H](CC(=O)O)C1(C)C	18.2% (inactive)
Nc1nc(N)c2[nH]c(CNc3ccc(C(=O)O)cc3)nc2n1	-0.181% (inactive)
Nc1nc(N)nc(CCCCc2nc(N)nc(N)n2)n1	-0.633% (inactive)
Cc1c(S(=O)(=O)O)ccc(N=Nc2c(O)c(C(=O)O)cc3ccccc23)c1Cl	-10.2% (inactive)
c1ccc2cc(NCNc3ccc4ccccc4c3)ccc2c1	-2.06% (inactive)
OC[C@@H]1O[C@@H](N2CCN([C@@H]3O[C@@H](CO)[C@@H](O)[C@H](O)[C@H]3O)CC2)[C@@H](O)[C@H](O)[C@H]1O	-5.46% (inactive)
CC1=NN(c2ccccc2)C(=O)[C@@H]1N=Nc1ccc(S(N)(=O)=O)cc1	-4.22% (inactive)
O=C1Oc2ccccc2C(=O)/C1=C\N1C(=O)N/C(=C\c2ccccc2O)C1=O	-25.4% (inactive)
Cc1ccc(N=Nc2c(O)c3ccccc3[nH]c2=O)c(S(=O)(=O)N(C)C)c1	3.87% (inactive)
CCCCNN	4.29% (inactive)
CN(C)CCCN1c2ccc3ccccc3c2Sc2cccc(Cl)c21	2.06% (inactive)
N=C1C=CC(=C(c2ccc(N)cc2)c2ccc(N)cc2)C=C1	-20.9% (inactive)
O=C(O)Cn1ccnc1[N+](=O)[O-]	6.87% (inactive)
C[C@@H]1CCCN(C[C@@H](O)CN2CCCc3ccccc32)C1	11.4% (inactive)
NCCSCCC(=O)O	0.279% (inactive)
COc1ccc2c(c1)N(CC[C@H]1CCCCN1C)c1ccccc1S2	-6.74% (inactive)

Source: PubChem BioAssay (NCATS)
